Measurements: PubChem BioAssay (Tox21)
Results filed as inconclusive are left out. A call without a number means that no potency is given here. Values without a mark were called inactive. Activity calls are given as the source filed them. Calls come from the whole dose curve; as a rule, active = well fitted inhibition curve with a large enough effect in the signal ratio in the repeat runs (not every such curve was filed as active); inconclusive = weak or mixed curves, or effect the other way; inactive = flat fitted curve, though single readings scatter; the % refers to the signal ratio.

Assay: cAMP Responsive Elements (CRE) small molecule antagonists, cell-based qHTS assay (AID 1963591)
Settings: CRE-bla HEK293T, beta-lactamase FRET ratio; series mostly up to 92.4 µM
Excerpt: U.S. Tox21 Program National Center for Advancing Translational Sciences [NCATS] Division of Preclinical Innovation [DPI] U.S. Environmental Protection Agency [EPA] National Institutes of Environmental Health Sciences [NIEHS] National Toxicology Program [NTP] U.S. Food and Drug Administration [FDA] Tox21 Assay Overview: CREB (cyclic-AMP Responsive Element Binding Protein) is a cellular transcription factor. It binds to certain DNA sequences called cAMP Responsive Elements (CRE) and regulates the transcription of the genes. […] This cell line can be used to find agonists/antagonists of the cyclic AMP signaling pathway. The activation of the report gene under culture conditions can be detected by fluorescence intensity. This cell line has been used to screen the Tox21 10K compound library to […].
Tox21 Assay Protocol Summary: CRE-bla Hek 293T cells were suspended in assay medium (DMEM containing 10% dialyzed FBS, 0.1 mM NEAA, 1 mM sodium pyruvate and 25 mM HEPES) and dispensed at 2,000 cells/4 uL /well into 1536-well black wall/clear bottom plates using a Multidrop Combi (ThermoFisher Scientific, Waltham, MA) dispenser. After the assay plates were incubated at 37 C/5% CO2 for 18 hrs, 23 nL of compounds dissolved in DMSO, positive controls or DMSO only was transferred to the assay plate by a pintool workstation (Kalypsys, San Diego, CA), followed by addition of 1 […] uL of 1.25uM NKH477 (0.25 uM as final concentration) in assay medium using a Flying Reagent Dispenser (Aurora Discovery, San Diego, CA). The plates were incubated at 37 C and 5% CO2 for 3 hrs. Then 1 uL of LiveBLAzer B/G FRET substrate (Invitrogen, Carlsbad, CA) was added to each well using Bioraptr Flying Reagent Dispenser (FRD, Aurora Discovery, San Diego, CA). The plates were incubated at room temperature for 2 h.
Potency is the fitted concentration of half-maximal effect.

For `NNC(=O)OCc1ccccc1`, which Potency is on record?
The Potency was “inactive”.

With `c1cc(CCCc2ccncc2)ccn1` as the molecule, how does the Potency read?
Its Potency is “inactive”.

With `C[C@@H](C1=C(CCN(C)C)Cc2ccccc21)c1ccccn1` as the molecule, how does the Potency read?
Its Potency is “inactive”.

Which Potency does the source give for `CC(C)(N)C#N` here?
The Potency was “inactive”.

With `CCCCC(CC)COP(=O)(O)O` (stereo not given) as the molecule, how does the Potency read?
The Potency was “inactive”.

With `O=C(NO)C1(NS(=O)(=O)c2ccc(Oc3ccc(F)cc3)cc2)CCOCC1` as the molecule, how does the Potency read?
The Potency was “inactive”.

For `O=C(O)c1c(Cl)ccc(Cl)c1Cl`, which Potency is on record?
Its Potency is “inactive”.

Which Potency does the source give for `CN(C)CCOC(c1ccccc1)c1ccc(Br)cc1` (stereo not given) here?
The Potency was “inactive”.

Which Potency does the source give for `CCCCCCNC(=O)n1cc(F)c(=O)[nH]c1=O` here?
Its Potency is “inactive”.

For `CCN(CC)CCNC(=O)c1c(C)[nH]c(/C=C2\C(=O)Nc3ccc(F)cc32)c1C`, which Potency is on record?
Its Potency is “inactive”.

With `COC1CCC=CO1` (stereo not given) as the molecule, how does the Potency read?
The Potency was “inactive”.

With `COc1cccc(N(C)C(=S)Oc2ccc3c(c2)CCCC3)n1` as the molecule, how does the Potency read?
The Potency was “inactive”.

Which Potency does the source give for `COc1cc(S(=O)(=O)Nc2ccccc2)c(OC)cc1N` here?
The Potency was “inactive”.

With `Cc1nc(Nc2ncc(C(=O)Nc3c(C)cccc3Cl)s2)cc(N2CCN(CCO)CC2)n1` as the molecule, how does the Potency read?
The Potency was “inactive”.

For `Cc1ccc(O)c2ncccc12`, which Potency is on record?
The Potency was 13.3 µM (active).

With `C1CCC2=NCCCN2CC1` as the molecule, how does the Potency read?
Its Potency is “inactive”.

For `C=CCCCCCCCCCCCCCC`, which activity change, negative = inhibition is on record?
Its activity change, negative = inhibition is -3.11% [at 18.9 µM].

Which Potency does the source give for `CC(C)(C)C(=O)CCc1ccc(Cl)cc1` here?
The Potency was “inactive”.

Which Potency does the source give for `CO[Si](C)(OC)OC` here?
The Potency was “inactive”.

With `CO[C@]1(NC(=O)CSC(F)F)C(=O)N2C(C(=O)O)=C(CSc3nnnn3CCO)CO[C@H]21` as the molecule, how does the Potency read?
The Potency was “inactive”.

With `CCOC(=O)CC(O)(CC(=O)OCC)C(=O)OCC` as the molecule, how does the Potency read?
Its Potency is “inactive”.

With `Cc1cccc(C(=O)O)c1O` as the molecule, how does the Potency read?
Its Potency is “inactive”.

With `CC(C)NC(=O)c1ccc(C=O)cc1` as the molecule, how does the Potency read?
The Potency was “inactive”.

Which Potency does the source give for `N#CCCCC(C#N)CCC#N` (stereo not given) here?
The Potency was “inactive”.

With `NCCCCCCNCCCCCCN` as the molecule, how does the Potency read?
The Potency was “inactive”.

For `CC(C)(CO)[C@@H](O)C(=O)NCCCO`, which Potency is on record?
The Potency was “inactive”.

Which Potency does the source give for `COc1ccc(CCN(C)CCCN2CCc3cc(OC)c(OC)cc3CC2=O)cc1OC` here?
The Potency was “inactive”.

For `COC=O`, which activity change, negative = inhibition is on record?
The activity change, negative = inhibition was 12.8% [at 8.39 µM].

With `CCCNC(C)C(=O)Nc1c(C)csc1C(=O)OC` (stereo not given) as the molecule, how does the Potency read?
Its Potency is “inactive”.

Which Potency does the source give for `CC(=O)c1ccccc1[N+](=O)[O-]` here?
The Potency was “inactive”.

With `CCCCCCCCCCCCCCC` as the molecule, how does the Potency read?
Its Potency is “inactive”.

Which Potency does the source give for `O=[N+]([O-])c1ccc(O)cc1C(F)(F)F` here?
Its Potency is “inactive”.

For `CCCOc1ccc2c(c1)CC[C@@H]1[C@@H]2CC[C@]2(C)C(OC)CC[C@@H]12` (stereo not given in full), which Potency is on record?
The Potency was “inactive”.

For `CSc1ccc(O)cc1C`, which Potency is on record?
The Potency was “inactive”.

With `O=C(O)c1cc(Br)c(O)c(Br)c1` as the molecule, how does the Potency read?
Its Potency is “inactive”.

For `CC(C)C(=O)OCCc1ccccc1`, which Potency is on record?
Its Potency is “inactive”.

For `CC(C)(c1ccc(Oc2ccc(N)cc2)cc1)c1ccc(Oc2ccc(N)cc2)cc1`, which Potency is on record?
The Potency was “inactive”.

For `CC(=O)OCC(=O)[C@@]1(O)CC[C@H]2[C@@H]3CCC4=CC(=O)CC[C@]4(C)[C@H]3C(=O)C[C@@]21C`, which Potency is on record?
Its Potency is “inactive”.

With `Cc1onc(-c2ccccc2Cl)c1C(=O)N[C@@H]1C(=O)N2[C@@H]1SC(C)(C)[C@@H]2C(=O)O` as the molecule, how does the Potency read?
Its Potency is “inactive”.

With `Cc1cccc(C)c1NC(=O)C(C)N` (stereo not given) as the molecule, how does the Potency read?
The Potency was “inactive”.
